Biological target: ATG16L1
Experiment: pooled miR-30 sensor sort-seq; sequence = guide strand
Conditions: shRNA
Note: reference of the scale not given here.

Sequence	sensor-assay potency score (higher = more potent)
TTTGTCCACACTGACAACGTGC	-0.838
TTTCTTGTGTAATTCAGTCAGT	-0.093
TTTTGCTTCATTCATCTGCATC	-1.44
TTGTAGCTGATTGTCATTCCAT	-0.0295

Biological target: ATHL1
Experiment: as above
Conditions: shRNA

Sequence	sensor-assay potency score (higher = more potent)
TACACAGAGTTGTTGACCCCTG	-0.218
TCGAGCTGTGACCTCCACGGTC	-1.01
TGGAACATCAGGATACTCGGGA	-0.126
TTGATCTTGTCAGCCACCGCCA	-0.876
TCAAAGGGTACCTTGATCTTGT	0.372
TCCACAGTGAGTGACTCGGTGG	-1.15
TAAATCTCCAGATTTTTCCTGC	0.146
TTGGTGTACACAGAGTTGTTGA	-0.594
TTTTTGGCAAAGCTGCACCTGA	-0.809
TACCTTGATCTTGTCAGCCACC	-0.985
TCGAAATAGCTGCAGGTCCTGG	-1.24

Biological target: ATOX1
Experiment: as above
Conditions: shRNA

Sequence	sensor-assay potency score (higher = more potent)
TTTTCTTCAGGGTTGCAAGCAG	0.404
TCAATGTCATACTTAACTCCTC	-0.482
AATGCAGACCTTCTTGTTGGGC	-0.556
TAGGAAACAGTCTTTCCTGTTT	-0.521
TAACTCCTCCAAGCTTATTGAG	-1.42
TGTCATACTTAACTCCTCCAAG	-0.838
AAGCAGAGTGTCCATGCTGTGC	-1.19
TTCAATGCAGACCTTCTTGTTG	-0.466
AGTCTTTCCTGTTTTCTTCAGG	-1.75
AACTCCTCCAAGCTTATTGAGG	-1.32
TACTTAACTCCTCCAAGCTTAT	-1.31
TCCAAGCTTATTGAGGACCCGA	-0.663
TTCCTGTTTTCTTCAGGGTTGC	-0.392
TATTGAGGACCCGAGAGACAGC	-1.44
TTGTTGGGCAGGTCAATGTCAT	-0.613
TCAATGCAGACCTTCTTGTTGG	-0.56
TTTCTTCAGGGTTGCAAGCAGA	-1.16
TTCTTCAGGGTTGCAAGCAGAG	-0.987
TTCAGCACAGCCTCCACAGGTC	-0.0676
TCAGATTCAATGCAGACCTTCT	-0.2
ATGTCATACTTAACTCCTCCAA	-0.956
TTTCCTGTTTTCTTCAGGGTTG	-0.588
ATACTTAACTCCTCCAAGCTTA	-0.272
TTCAGGGTTGCAAGCAGAGTGT	-1.04
